# In PubChem BioAssay (NCI):
# About 83,000 compounds went through this panel and 20% of them were active in at least one assay; those are over-represented in the sample as a whole.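 Values shown are percent growth following 48 h exposure of cells in 96-well plates to a single concentration of compound; below 10 was considered active.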 Unmarked numbers belong to inactive results. The source made the active and inactive calls.
# Tested on: HCC-2998 colon
# Assay: NCI-60 one-dose screen, 48 h (100 = growth as untreated, 0 = no growth, -100 = all killed)
# Conditions: 10 µM unless noted
row,Structure (SMILES),growth
1,COc1ccc(/C=N/NC(=O)Cn2c(-c3ccc(S(C)(=O)=O)cc3)nc3ccccc32)cc1,95.7%
2,CN(C)CCCn1c2c(c3ccncc3c1=O)C(=O)c1ccccc1-2,25.6%
3,OC1(c2ccccc2)c2ccccc2N(c2ccccc2)c2ccc(Cl)cc21 (stereo unspecified),-90.1% (active)
4,CC1(/C=C/c2ccc(-c3ccccc3)cc2)CCn2cnc3ncnc(c32)N1O (stereo unspecified),32.3%
5,C=C1C(=O)O[C@H]2[C@H]1CC/C(COC(=O)/C=C\C(=O)NCc1ccc(Cn3c(=O)sn(CCCCl)c3=O)cc1)=C\CC[C@@]1(C)O[C@@H]21,100%
6,C#Cc1cccc(NC(=O)C2CCCCN2C(=O)CCl)c1 (stereo unspecified),-18.7% [8.25 µM] (active)
7,O=C1CCCC1[n+]1ccccc1 (stereo unspecified),107%
8,N#C/C(=C\c1ccc(-c2cccc(Cl)c2)o1)C(=O)Nc1ncc(Cc2ccc(Cl)cc2)s1,94.3%
9,O=S(O)c1cc(Cl)cc(Cl)c1OCc1ccccc1,102%
10,O=C(C1=Cc2cc3ccccc3n2Cc2cnnn21)c1ccc(F)cc1,110%
11,CC(C)Cc1nc(Nc2ccccc2)[nH]c(=O)c1C#N,38.1%
12,CC[C@H](Nc1nc(N)nc(C)c1C#N)c1nc2cccc(CN(C)c3ncc(C(=O)NO)cn3)c2c(=O)n1-c1ccccc1,-7.29% (active)
13,CC(C)CCC[C@@H](C)[C@H]1CC[C@H]2[C@@H]3CC=C4c5sc(Nc6cc(C(F)(F)F)cc(C(F)(F)F)c6)nc5CC[C@]4(C)[C@H]3CC[C@]12C,101%
14,N#CC1=C(N)Oc2c(sc3c(F)cccc23)C1c1ccc([N+](=O)[O-])cc1 (stereo unspecified),-40.8% (active)
15,c1ccc(-c2c(-c3ccccc3)[n+](Cc3ccc4ccccc4c3)cn2Cc2ccc3ccccc3c2)cc1,-93.3% (active)
16,O=C(CSc1nnnn1-c1ccccc1)Nc1ccc(Oc2ccccc2)cc1,100%
17,Cc1ccc2c(c1)nc(C)n2-c1ncnc2c1CC(C)c1cc(O)ccc1N2C (stereo unspecified),78.4%
18,Fc1ccc2[nH]cc(-c3nc(-c4c[nH]c5c(Cl)nccc45)cs3)c2c1,56.2%

row,Structure (SMILES),growth
1,COc1ccc(Oc2ccc(/C=C/C(=O)c3ccc(OC)c(OC)c3)cc2)cc1,104%
2,CCCCC#Cc1c(I)n(C2OC(CO[Si](C)(C)C(C)(C)C)C3OC(C)(C)OC32)c(=O)n(C(=O)c2ccccc2)c1=O (stereo unspecified),-9.34% (active)
3,O=C(N/N=C/c1ccc(Cl)cc1)c1ccc(NC(=O)c2ccccn2)cc1,72.3%
4,COc1cc(-c2cc(-c3ccc(Nc4nc(Nc5ccc(Cl)cc5)nc(Nc5ccc(Cl)cc5)n4)cc3)no2)cc(OC)c1OC,61.3%
5,NCCCNc1nc2ccccc2c2c(=O)c3cc(Cl)ccc3sc12,-75.6% (active)
6,Cc1ccc(OCCOCCOCCOCCOCCOc2ccc(C)n(O)c2=S)c(=S)n1O,-7.72% (active)
7,CC1(C)CC(=O)C2=C(C1)C(c1ccc(Cl)cc1)n1ncc(C#N)c1N2 (stereo unspecified),107%
8,CN(C)/C(N)=N/N=C(\c1ccccc1)c1ccccn1,94.3%
9,c1ccc(Nc2nc3c(s2)CCc2c[nH]cc2-3)nc1,103%
10,COc1cc2c(cc1OCCCN1CCN(C(=S)SCCC(C#N)(c3ccccc3)c3ccccc3)CC1)N=C[C@@H]1CCCN1C2=O,-86.8% (active)
11,O=C(NCCCCCCNC(=O)OCc1ccc2c(Cl)cc(Cl)c(O)c2n1)OCc1ccc2c(Cl)cc(Cl)c(O)c2n1,-88.3% (active)
12,O=C(/C=C/c1ccccc1)N(C1CCCCC1)C1CCCCC1,92.4%
13,C=CCn1cc(-c2nc3ccccc3s2)c2cc(-c3ccc4c5c(cccc35)C(=O)N(CCO)C4=O)ccc21,101%
14,COc1cc(/C=C/C(=O)c2cccc(-n3cc(-c4ccc(Cl)cc4)[nH]c3=O)c2)ccc1O,66.8%
15,O=C1Nc2ccc(Cl)cc2/C1=C/c1ccc[nH]1,65.8%
16,Cn1c2ccccc2c2c3c(c4c5cc(Br)ccc5n(C)c4c21)C(=O)N(O)C3=O,57.5%
17,O=S(=O)(NCCNc1nccc(-c2c(-c3ccc(F)c(O)c3)nc3sccn23)n1)c1ccc(Cl)cc1,59.6%
18,C[C@@H]1NC(=O)[C@H](Cc2ccccc2)N(Cc2cccnc2)C1=O,106%
